C diff HTS: blocks growth of Clostridium difficile; 86,000 compounds, 0.25% hits; Clostridium difficile clinical isolate growth, OD600, 24 h; active compounds read low; AID 1259249; growth activity, negative = inhibition, % at 16 µg/mL (by protocol);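 active means mean growth activity at or below -80% and every replicate also at or below -80%; inconclusive means mean at or below -80% but some replicate above -80%; inactive means mean growth activity above -80%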;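 further: 0% = DMSO wells and -100% = levofloxacin 16 µg/mL wells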
Pf Dd2 inh: P. falciparum Dd2 growth inhibition. 94,000 compounds, 2.3% hits. SYBR Green, 72 h; active compounds read low. activity change, % at 10 µM; in the data active means activity change below about -80%; inconclusive means no clear call, values can overlap the other calls
T cruzi growth-1: blocks T. cruzi growth in NIH3T3 culture; T. cruzi beta-gal in NIH3T3, GalScreen luminescence, 90 h; inhibition, % at 8.34 µM; 77,000 compounds, 5.9% hits; AID 624255;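 active means mean inhibition above about 93%, with at least 55% of replicates each passing it, limit read from the data, passing the limit was not always enough; inconclusive means only one of those two conditions holds; inactive means neither condition holds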
T cruzi growth-2: blocks T. cruzi growth in NIH3T3 host cells; T. cruzi beta-gal in NIH3T3, GalScreen luminescence, 90 h; inhibition, % at 8.35 µM; 5,600 compounds, 72% hits; shares compounds with T cruzi growth-1;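 active means mean replicate inhibition above about 95% and at least 55% of replicates individually reaching it, limit read from the data; inconclusive means only one of the two criteria is met; inactive means neither criterion is met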
T cruzi growth-3: Trypanosoma cruzi proliferation inhibition | shares compounds with T cruzi growth-1 | T. cruzi beta-gal in NIH3T3, GalScreen luminescence, 90 h | inhibition, % at 2.09 µM | 5,600 compounds, 21% hits | AID 651740;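 active means mean inhibition above about 95%, with at least 55% of replicates also reaching it, limit read from the data; inconclusive means meets just one of the two conditions; inactive means meets neither condition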;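 further: plate controls were neutral control median for no effect and positive control median for full effect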
NIH3T3 tox: cytotoxicity in mouse NIH/3T3 fibroblasts | shares compounds with T cruzi growth-1 | NIH/3T3 viability, CellTiter-Glo ATP luminescence, 90 h | cytotoxicity (signal decrease), % at 8.35 µM | 5,600 compounds, 14% hits;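 active means mean signal decrease across replicates above about 35% based on untreated-well scatter, with enough replicates individually passing, limit read from the data; inconclusive means no rule stated though some were filed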;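 further: 0% = median of neutral control wells and 100% = median of positive control wells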
3T3 cytotox 2: cytotoxicity in mouse NIH/3T3 fibroblasts | shares compounds with T cruzi growth-1 | NIH/3T3 viability, CellTiter-Glo ATP luminescence, 90 h | inhibition, % at 24.9 µM | 5,600 compounds, 56% hits;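 active means mean loss of cell viability signal at or above a set limit, and enough replicates individually reaching it; inconclusive means meets only the mean limit or only the replicate share; inactive means meets neither condition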;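 further: 0% = median of neutral control wells and 100% = median of positive control wells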
The depositor's hits bear a star; u = inconclusive; x = no result given. Hits are enriched below; roughly 6.7% of the tested compounds scored in any of these assays.

SMILES | C diff HTS | Pf Dd2 inh | T cruzi growth-1 | T cruzi growth-2 | T cruzi growth-3 | NIH3T3 tox | 3T3 cytotox 2
COc1ccc(S(=O)(=O)N(C)C[C@@H]2Oc3cc(Br)ccc3S(=O)(=O)N([C@H](C)CO)C[C@@H]2C)cc1 | 7.4 | -36.9 | u | 101.3* | 39.4 | 14.7 | 61.4*
CC(C)NC[C@@H]1[C@@H](c2ccc(C3=CCCCC3)cc2)[C@H](CO)N1C(=O)NC(C)C | 21.4 | -48.8 | u | 101.5* | 78.9 | -2.0 | 105.3*
C[C@@H]1CN([C@H](C)CO)C(=O)c2cc(C#Cc3ccccn3)cnc2O[C@H]1CN(C)Cc1ccncc1 | 0.1 | 8.8 | 106.6* | 103.8* | 39.0 | -14.1 | 2.2
CCC(=O)N1CC[C@@H]2[C@@H](CO)N(C)c3ccc(-c4ccccc4F)cc3[C@@H]21 | 8.7 | 20.7 | 89.2 | x | x | x | x
C[C@H](CO)N1C[C@H](C)[C@@H](CN(C)C(=O)Nc2ccc3c(c2)OCO3)Oc2ccc(NC(=O)Nc3cccc4ccccc34)cc2CC1=O | -0.5 | -63.3 | -8.0 | x | x | x | x
O=C(C[C@@H]1C=C[C@H](NS(=O)(=O)c2ccc(F)cc2)[C@@H](CO)O1)NC1CCC1 | -0.5 | -17.0 | x | x | x | x | x
CC(C)NC(=O)N(C)C[C@@H]1Oc2ccc(NS(=O)(=O)c3ccc(F)cc3)cc2CC(=O)N([C@@H](C)CO)C[C@H]1C | -4.1 | 19.6 | 100.8 | x | x | x | x
CC(C)NC(=O)N1CC[C@@H]2[C@H]1c1cc(-c3cccc(F)c3)ccc1N(C)[C@H]2CO | -5.8 | -35.7 | 75.1 | x | x | x | x
C[C@H](CO)N1C[C@H](C)[C@@H](CN(C)C(=O)NC2CCCCC2)Oc2ccc(NC(=O)CCC(F)(F)F)cc2CC1=O | -1.0 | -21.6 | 9.4 | x | x | x | x
O=C(c1ccc(F)cc1)N1CCCCN2[C@H](CO)[C@H](c3ccc(-c4ccc(F)cc4)cc3)[C@@H]2C1 | 43.4 | 4.1 | 104.7* | 108.1* | 51.5 | 16.8 | 72.7*
CCC(=O)N1CCCCN2[C@@H](CO)[C@@H](c3ccc(C#Cc4ccccc4F)cc3)[C@@H]2C1 | 2.8 | -17.2 | 113.2* | 102.2* | 65.1 | 9.7 | 103.3*
C[C@@H]1CN([C@@H](C)CO)C(=O)Cc2cc(NS(C)(=O)=O)ccc2O[C@H]1CN(C)Cc1ccc(-c2ccccc2)cc1 | 26.9 | -1.4 | 88.0 | x | x | x | x
Cc1cc(C(=O)Nc2ccc3c(c2)C(=O)N(C)[C@@H]2CC[C@H](CC(=O)N[C@H](C)c4ccccc4)O[C@H]2CO3)no1 | -7.7 | 2.6 | -14.6 | x | x | x | x
COc1cccc(S(=O)(=O)N[C@@H]2CC[C@H](CCNC(=O)Nc3cc(F)ccc3F)O[C@@H]2CO)c1 | -0.3 | -4.8 | -21.4 | x | x | x | x
C[C@@H]1CN([C@H](C)CO)C(=O)c2cc(NC(=O)NC3CCCCC3)ccc2O[C@@H]1CN(C)Cc1ccc(Oc2ccccc2)cc1 | 15.2 | 0.5 | 58.6 | x | x | x | x
N#C[C@@H]1[C@@H](c2ccc(-c3ccccc3)cc2)[C@@H](CO)N1C(=O)Cc1ccncc1 | -1.8 | -7.8 | 92.7 | x | x | x | x
COc1ccc(CCNC(=O)[C@@]2(Cc3ccccc3I)c3ccccc3C(=O)N(Cc3ccccc3OC)[C@H]2c2ccc(CO)cc2)cc1 | 2.0 | x | x | x | x | x | x
CO[C@H]1CN(C)C(=O)c2ccc(NC(=O)C3CCOCC3)cc2OC[C@@H](C)N(C(=O)c2ccccc2)C[C@@H]1C | x | 18.6 | -2.9 | x | x | x | x
COc1ccc2c3c([nH]c2c1)[C@H](CO)N(Cc1ccccc1F)CC31CCN(C(=O)C2CCCC2)CC1 | -11.2 | -17.9 | x | x | x | x | x
C[C@@H]1CCCCO[C@H](CN(C)S(=O)(=O)c2cn(C)cn2)[C@@H](C)CN([C@@H](C)CO)C(=O)c2cc(NC(=O)Nc3ccc(C(F)(F)F)cc3)ccc2O1 | 2.8 | -72.6 | 17.3 | x | x | x | x
COc1ccc(-c2ccccc2[C@@H]2[C@@H](C#N)N(C(=O)NC3CCCCC3)[C@H]2CO)cc1 | 15.6 | -5.6 | x | x | x | x | x
C[C@H]1CN([C@@H](C)CO)C(=O)c2cc(C#CC3CCCCC3)cnc2O[C@H]1CN(C)S(=O)(=O)c1cccc(F)c1 | 7.1 | -12.4 | x | x | x | x | x
C[C@@H]1CN([C@@H](C)CO)C(=O)c2cc(C#CC3CCCCC3)cnc2O[C@@H]1CN(C)S(=O)(=O)c1ccccc1 | -9.8 | -27.7 | 111.0* | 108.3* | 56.1 | 25.4 | 94.1*
C/C=C/c1ccc2c(c1)O[C@H](CN(C)C(=O)Nc1ccc(C(F)(F)F)cc1)[C@@H](C)CN([C@H](C)CO)S2(=O)=O | 10.7 | -19.1 | u | 101.7* | 100.6* | 36.3* | 68.0*
Cc1noc(C)c1NC(=O)Nc1cccc2c1O[C@H](CN(C)Cc1ccc(C(=O)Nc3ccccc3N)cc1)[C@@H](C)CN([C@@H](C)CO)C2=O | 6.6 | -24.5 | x | x | x | x | x
SMILES | C diff HTS | Pf Dd2 inh | T cruzi growth-1 | T cruzi growth-2 | T cruzi growth-3 | NIH3T3 tox | 3T3 cytotox 2
C[C@H]1CN([C@@H](C)CO)C(=O)c2cc(C#CC3CC3)cnc2O[C@@H]1CN(C)C(=O)Cc1ccccn1 | x | 8.4 | 34.7 | x | x | x | x
C[C@@H]1CCCCO[C@@H](CN(C)CC2CC2)[C@@H](C)CN([C@H](C)CO)C(=O)c2cc(NS(C)(=O)=O)ccc2O1 | -4.5 | 19.4 | 34.6 | x | x | x | x
COc1ccc2c3c(n(C)c2c1)[C@@H](CO)N(CC1CCOCC1)CC31CN(C(C)=O)C1 | 1.6 | -10.7 | x | x | x | x | x
C[C@@H]1CCCCO[C@H](CN(C)C(=O)Nc2cccc3ccccc23)[C@H](C)CN([C@H](C)CO)C(=O)c2cc(NS(=O)(=O)c3ccccc3)ccc2O1 | x | -79.0 | x | x | x | x | x
O=C(c1ccc(F)cc1)N1CCCCN2[C@H](C1)[C@@H](c1ccc(-c3ccc(F)cc3)cc1)[C@@H]2CO | 31.2 | 2.2 | 97.7* | 103.0* | 51.5 | 42.5* | 103.2*
CN(C)CC(=O)N1[C@H](CO)[C@@H](c2ccc(C#CC3CCCC3)cc2)[C@@H]1C#N | 5.8 | 5.7 | 9.3 | x | x | x | x
C/C=C/c1ccc([C@H]2[C@@H](CO)N(Cc3cncnc3)C23CN(C(C)=O)C3)cc1 | 4.7 | -12.4 | x | x | x | x | x
O=C(NCCc1ccccc1)[C@@H]1[C@@H](CO)[C@@H]2Cn3c(cccc3=O)[C@H]1N2C(=O)C1CCC1 | 0.2 | -7.2 | u | -15.0 | 11.2 | -21.2 | 0.4
C[C@H](CO)N1C[C@H](C)[C@H](CN(C)Cc2ccccc2)OCCCC[C@H](C)Oc2ccc(NS(=O)(=O)c3ccc(Cl)cc3)cc2C1=O | 5.9 | -27.2 | 107.2* | u | u | u | 103.5*
C[C@H](CO)N1C[C@H](C)[C@@H](CN(C)S(=O)(=O)c2ccccc2)Oc2ncc(C#CC3CCCCC3)cc2C1=O | 4.1 | -54.9 | 107.5* | 106.1* | 93.1 | 21.2 | 85.4*

Bioassay records: PubChem, Broad Institute
